E-sel TNF inh = E-selectin induction blockers in HUVEC – imaging, immunofluorescence, high content, primary screen | HUVEC TNFa-induced E-selectin immunofluorescence | inhibition, % at 2 µM | 120,000 tested, 0.71% active;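 active = inhibition above the batch mean plus 3 SD, and confirmed as a hit on visual image review, cut at about 43% in these data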;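 note: 0% = TNF-stimulated DMSO wells and 100% = unstimulated control wells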
VCAM1 TNFa inh = inhibitors of TNFa-induced VCAM1 expression, primary screen, imaging, HUVEC, TNFa stimulus, immunofluorescence. 95,000 tested, 0.48% active. HUVEC TNFa-induced VCAM-1 immunofluorescence, high-content imaging. inhibition, % at 2 µM;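 active = inhibition above the batch mean plus 3 SD, with images confirmed as a hit by eye, cut at about 37% in these data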;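 note: 0% = TNF-stimulated DMSO wells and 100% = unstimulated control wells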
F-actin modifier = modifiers of F-actin cytoskeleton organization, primary screen, imaging, HUVEC, phalloidin staining, high-content imaging | 91,000 tested, 0.18% active | AID 836, 2007 | HUVEC TNFa F-actin phalloidin imaging | inhibition, % at 2 µM;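 active = inhibition above the batch mean plus 3 SD and confirmed as a hit by visual image inspection, cut at about 30% in these data, passing the limit was not always enough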
PLAP act = PLAP enzyme activators, biochemical, luminescence, HTS | activation fold at 20 µM | AID 696, 2007 | 96,000 tested, 1.2% active | Alkaline phosphatase, placental type (Homo sapiens), P05187 | purified PLAP enzyme, luminescent substrate read-out; hits give high values; in the data active = activation fold above about 2
Target sequence (P05187 whole entry, looked up): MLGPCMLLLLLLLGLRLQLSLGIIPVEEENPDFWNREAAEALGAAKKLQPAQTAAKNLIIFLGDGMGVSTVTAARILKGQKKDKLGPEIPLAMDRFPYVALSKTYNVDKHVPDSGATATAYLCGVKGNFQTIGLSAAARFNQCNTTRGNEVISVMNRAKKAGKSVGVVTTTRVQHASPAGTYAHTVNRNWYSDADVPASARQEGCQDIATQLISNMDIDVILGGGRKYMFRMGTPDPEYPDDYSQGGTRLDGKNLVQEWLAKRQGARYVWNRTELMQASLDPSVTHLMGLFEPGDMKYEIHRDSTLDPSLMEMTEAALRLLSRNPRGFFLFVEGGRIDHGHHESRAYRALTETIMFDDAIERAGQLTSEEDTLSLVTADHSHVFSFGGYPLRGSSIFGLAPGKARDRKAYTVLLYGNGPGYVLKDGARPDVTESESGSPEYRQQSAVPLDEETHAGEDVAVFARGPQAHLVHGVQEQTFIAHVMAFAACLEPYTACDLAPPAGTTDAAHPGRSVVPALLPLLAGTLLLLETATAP
HUVEC tox TNFa = cytotoxicity in TNFa-stimulated HUVEC, primary screen, cytotoxicity control for VCAM1 expression modulator project, imaging, Hoechst nuclei count; 93,000 tested, 0.17% active; cell count reduction, % at 2 µM; AID 848, 2007; HUVEC TNFalpha-stimulated, Hoechst cell count;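 active = cell count reduction exceeding the screen mean by over 5 SD, scaled to untreated wells per plate, cut at about 78% in these data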;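 note: cells counted after 24 h of TNF alpha exposure following the 1 h pretreatment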
Starred values were filed as active, the others as inactive; . = no result given. Shown are actives, neighbours in structure and some others; about 2% of the full set was active somewhere.

SMILES | E-sel TNF inh | VCAM1 TNFa inh | F-actin modifier | PLAP act | HUVEC tox TNFa
COc1ccc(-c2nc(-c3cccs3)c(-c3cccs3)[nH]2)cc1OC | 13 | 22 | -9 | 1.6 | 2
Cc1ccc(/C=C/C(=O)O)cc1S(=O)(=O)NCCO | 54* | 7 | 27 | 1 | -17
CCOC(=O)c1c(-n2cccc2)sc2c1CCCC2=O | 0 | . | . | . | .
CCN1/C(=C2\C(=O)N(C)C(=S)N2C)C=Cc2cc(C)ccc21 | -66 | . | . | . | .
CC(C)(C)c1cc(NC(=O)CSc2nncs2)n(-c2ccccc2)n1 | -32 | . | . | . | .
CC1(C)CC(=O)C(C=NCC2CCCO2)=C(O)C1 (centres undefined) | 80* | -6 | 12 | 1.1 | 3
COC(=O)c1cc(S(=O)(=O)N2CCOCC2)c(N2CCOCC2)cc1N1CCOCC1 | 56* | . | . | 1 | .
CN(C)CCCNS(=O)(=O)c1ccc(N2CCC(c3ccc(Cl)cc3)=N2)cc1 | 6 | 31 | . | 2.3* | 14
CCOc1ccc(N(C(C)C(=O)Nc2ccc(OC)cc2)S(C)(=O)=O)cc1 (centres undefined) | -4 | -18 | 0 | 1.6 | -5
C=CCc1ccc(OCC(O)COc2ccc(CC=C)cc2OC)c(OC)c1 | 21 | 10 | . | 2* | -32
COc1cc(C(=O)Nc2cc(-c3ccccc3)[nH]n2)cc(OC)c1OC | . | . | . | 2.3* | .
COc1ccccc1NS(=O)(=O)c1ccc(NC(C)=O)cc1 | 17 | -7 | -12 | 1.1 | 3
O=C(COc1ccc(/C=N/NC(=O)C(=O)N2CCCCCC2)cc1)Nc1ccccc1Cl | 70* | . | . | . | .
S=c1[nH]nc(-c2cc(-c3ccco3)[nH]n2)n1-c1ccccc1 | -17 | 0 | 1 | 2.1* | -1
CCc1ccc(C(=O)COC(=O)c2cccnc2Cl)cc1 | -17 | . | . | . | .
CC(C)C(=O)Nc1nc(-c2ccccc2)ns1 | 16 | 26 | 4 | . | .
CCOC(=O)CNC(=O)CSc1nc2nc(C)c(Br)cc2[nH]1 | . | 24 | 2 | 2.3* | -35
Cc1cc(Cl)c(S(=O)(=O)N2CCCC2)cc1OCC(=O)NC1CCCCC1 | 13 | 8 | 1 | 2* | -1
CCn1c(=O)cc(O)c2c(=O)n(C)c(=O)n(C)c21 | . | -4 | -48 | 1.1 | -17
COCc1[nH][nH]c(=O)c1C=Nc1ccccc1 | 20 | -5 | . | 2* | -17
CCCCN(Cc1ccccc1)c1ncnc2nc[nH]c12 | -11 | . | . | 2.1* | .
CN1C(=O)c2ccc(NC(=S)NC(=O)C(C)(C)C)cc2C1=O | -31 | . | . | . | .
CC1=Nc2ccccc2/C1=C/c1c(N)n2c(S(=O)(=O)C(C)C)nsc2nc1=O | -16 | . | . | . | .
COc1ccc(CCNC(=O)COc2ncnc3cc([N+](=O)[O-])ccc23)cc1 | 74* | . | . | . | .
Nc1nc(SCn2nnc3ccccc3c2=O)n[nH]1 | 0 | . | . | . | .
SMILES | E-sel TNF inh | VCAM1 TNFa inh | F-actin modifier | PLAP act | HUVEC tox TNFa
O=C(NCCN1CCOCC1)c1c[nH]c2ccc(S(=O)(=O)N3CCOCC3)cc2c1=O | -20 | . | . | . | .
O=C(CCn1c(=S)[nH]c2cc3c(cc2c1=O)OCO3)N1CCN(C2CCCCC2)CC1 | 7 | 8 | 9 | . | 11
CCOc1ccc(C(=O)N(CN2CCCC2=O)c2ccc(C)cc2)cc1 | -20 | 24 | 0 | . | -10
Cc1nc2c(sc3nc4c(cc32)COC(C)(C)C4)c(=O)n1Cc1ccccc1 | 15 | 5 | 5 | 1 | -23
COc1cccc(C(=O)Nc2ccccc2F)c1 | 4 | . | . | . | .
Cc1cc(Cl)c(S(=O)(=O)Nc2ccc3c(c2)OCO3)cc1OCC(=O)NC1CCCCC1 | 20 | 12 | 8 | 1.7 | -18
Cc1ccc(S(=O)(=O)N2CCN(CC(=O)NC3CCCc4ccccc43)CC2)c(C)c1 (centres undefined) | 9 | -6 | -18 | 71 | 0
O=C(CN1C(=O)CCC1=O)Nc1nc(-c2ccccn2)cs1 | 15 | 12 | 2 | 2.2* | -29
COCCNC(=O)c1ccc(N(C)S(=O)(=O)c2ccc(OC)c(OC)c2)cc1 | 100* | -39 | -2 | . | -10
CN(c1ccccc1)S(=O)(=O)c1ccc(NC(=S)Nc2ccccc2)cc1 | 87* | -15 | 6 | 0.9 | -17
Brc1ccc(-c2csc3ncnc(-n4nnc5ccccc54)c23)cc1 | -15 | . | . | . | .
CCN(C(=O)COC(=O)c1cccc(NS(=O)(=O)c2ccc(F)c(F)c2)c1)C1CCS(=O)(=O)C1 (centres undefined) | -6 | . | . | . | .
O=C(Cn1nc(C(F)F)cc1C(F)F)NNC(=S)Nc1ccc(Cl)cc1 | -6 | -12 | 8 | 2* | -11
O=C(NCCN1C(=O)CSC1=O)c1ccccc1 | 69* | -2 | -1 | 1.1 | -1
FC(F)(F)c1cc(-c2ccc3c(c2)OCO3)nc(NCc2ccco2)n1 | 19 | 78* | -7 | 0.9 | 78*
CCCCN(C(=O)CN1CCOCC1)c1c(N)n(CC(C)C)c(=O)[nH]c1=O | -36 | . | . | . | .
COc1ccc(C2NC(=S)NC3=C2CCc2cc(OC)ccc23)cc1 (centres undefined) | -4 | 9 | 10 | 1 | 0
COc1ccc(C(=O)/C=C/Nc2ccc([N+](=O)[O-])cc2C)c(OC)c1 | 100* | -18 | 3 | 1.1 | 3
CCN(CC)CCN(C)C1CCC(c2ccccc2)CC1 (centres undefined) | 6 | . | . | . | .
S=c1[nH]nc(-c2cc(-c3ccco3)[nH]n2)n1-c1ccccc1Cl | 5 | 3 | 0 | 1.8 | -6
COCCn1c(C(C)C)nc2oc3ccccc3c(=O)c2c1=O | . | 2 | -29 | 1.1 | -23
COc1cccc(=O)c2c(C)n(-c3cc(C)cc(C)c3)c(C)c12 | 67* | -19 | -9 | 1.3 | -27
Oc1ccccc1-c1cc(-c2ccccc2)no1 | 5 | 35 | 24 | 1.2 | 2
Cc1ccc(C(=O)Nc2ccc(O)cc2C(=O)O)cc1 | 61* | -11 | 22 | 1 | -9
N#Cc1c(NCc2ccccc2)ccnc1NCc1cccnc1 | -18 | 93* | 38 | 0.8 | .
SMILES | E-sel TNF inh | VCAM1 TNFa inh | F-actin modifier | PLAP act | HUVEC tox TNFa
COc1ccc(CCNC(=O)C(=O)NCc2ccc(C)cc2)cc1OC | 50* | 6 | -7 | 0.9 | -5
COC(=O)c1ccc(CSc2nc3c(cnn3-c3ccc(C)cc3)c(=O)[nH]2)o1 | 1 | 2 | 9 | . | -30
Cc1ccc(-n2c(C)cc(C(=O)CN3CCCCC3)c2C)cc1 | 3 | . | . | . | .
Cc1ccccc1NC(=O)COC(=O)/C=C/c1cccc(C(F)(F)F)c1 | -11 | . | . | . | .
O=C(c1cc(-n2cnnc2)ccc1Cl)N1CCN(c2nc(-c3ccccc3)cs2)CC1 | 1 | -6 | -12 | 1.1 | -4
Cc1n[nH]c(C)c1S(=O)(=O)N(CC(=O)NC1CCCC1)c1ccc(C(C)C)cc1 | . | 15 | 2 | 2.3* | -23
CN(C)Cc1c(-c2ccc(Cl)cc2)nc2ccc(Cl)cn12 | -23 | . | . | . | .
C/C(=N\NC(=O)C1COc2ccccc2O1)c1cc2ccccc2o1 (centres undefined) | -2 | . | . | . | .
Cc1nc2nc(SCC(N)=O)[nH]c2cc1Br | -32 | -2 | -4 | 2.2* | -2
COC(=O)c1cccc(NC(=O)c2ccc(S(=O)(=O)N3CCN(C)CC3)cc2)c1 | 11 | -2 | 18 | 1.5 | -15
CC(C)Sc1nc2c(c(=O)n1-c1ccc(F)cc1)SCC2 | 12 | 94* | 2 | 0.9 | 6

High-throughput results (PubChem)
